Molecules are shown by their SMILES. The whole screen tested about 1,200 compounds, of which about 210 (18%) were called active. Not all results are given here. Unmarked numbers belong to inactive results. No stated cut-off is given here; in the data, active means inhibition above about 30%; inactive means the rest.

The nature of the assay: fluorescence readout artefact check – biochemical, HTRF, uHTS, artefact control for SUMOylation inhibitor project, confirmation (AID 2069). The conditions noted are these: HTRF interference counterscreen, at 35 µM, stronger effect = higher value. In general terms: In TR-FRET formats the signal depends on donor and acceptor labels being close together.
Take `O=C(NCc1ccccc1)Nc1cccn(Cc2ccccc2Cl)c1=O`: the inhibition is 1.3%.

Consider `COc1ccc2c(c1)-c1nc(/N=C/c3cccc(OC)c3O)sc1CC2`, for which the inhibition was 1.05%.

Take `CCC(NC(=O)Nc1ccc(O)cc1)(C(F)(F)F)C(F)(F)F`: the inhibition was -9.2%.

Regarding `Cc1ccc(C)c(OCC(=O)Nc2nonc2NC(=O)COc2cc(C)ccc2C)c1`, the inhibition was -13.6%.

For `O=C(O)COc1ccccc1C(Nc1cccnc1)c1cc(Cl)c2cccnc2c1O` (stereo not given), the inhibition is 30.4% (active).

In the case of `C[C@@H]1CN=C2N(CCNC(=O)CCC3CCCCC3)[C@H](Cc3ccc(O)cc3)CN21`, the inhibition was 1.3%.

`CC1=C(C(=O)Nc2ccccc2)C(c2ccc(C)cc2)N=C(Nc2nc3ccccc3o2)N1` (stereo not given): the inhibition is 10.2%.

Consider `COc1ccccc1NC(=O)Nc1ccnn1Cc1cccs1`, for which the inhibition is 63.1% (active).

Regarding `S=c1[nH]nc(-c2cc(-c3ccccc3)n[nH]2)n1/N=C/c1c(Cl)cccc1Cl`, the inhibition was 6.95%.

On to `COc1ccc(S(=O)(=O)C(C#N)c2nc3ccccc3nc2N2CCCC(C)C2)cc1` (stereo not given), for which the inhibition was 13.2%.

As to `COc1cc(/C=C2\C(=O)N(c3ccccc3)N=C2C)ccc1Oc1ccc([N+](=O)[O-])cc1[N+](=O)[O-]`, the inhibition is 1.25%.

As for `N=c1c2cn[nH]c2nc(SCC(=O)c2ccc(Br)cc2)n1-c1ccc(Br)cc1`, the inhibition is 0.5%.

In the case of `Cc1cc(=O)[nH]c(-n2[nH]c(C)cc2=O)n1`, the inhibition was -1.85%.

For `COc1cc(O)c(NC(C)=O)c2nonc12`, the inhibition was 6.2%.

Take `CCC(C)n1c(NC(=O)c2ccccc2)c(C#N)c2nc3ccccc3nc21` (stereo not given): the inhibition is 11.8%.

Take `CC1=NN(c2ccc(C(=O)O)cc2)C(=O)/C1=C\c1ccc(OC(=O)c2cccs2)cc1`: the inhibition is 12.1%.

For `CN1C(=O)c2cccc3c(S(=O)(=O)NCc4ccco4)ccc1c23`, the inhibition is 11.9%.

`CC(C)C(=O)Nc1cccc(C(=O)NCc2ccc3c(c2)OCO3)c1`: the inhibition is -4.7%.

For `Cc1cc(Br)ccc1-n1[nH]c(C)c(C=Nc2cccc3nsnc23)c1=O`, the inhibition is 14.9%.

In the case of `O=c1c2ccccc2oc2cc(NCCCN3CCOCC3)ccc12`, the inhibition is 57.9% (active).

For `O=C(O)c1ccc(N2N=C(c3ccccc3)CC2c2ccccc2)cc1` (stereo not given), the inhibition was 60.1% (active).

Take `Cc1[nH]n(-c2ncc(-c3ccccc3)s2)c(=O)c1C(c1ccc(Cl)cc1)C(C#N)C#N` (stereo not given): the inhibition was -20.6%.

Turning to `COc1cc(=O)n(C)c2c(OCC3OC(C)(C)OC3(C)C)cccc12` (stereo not given), the inhibition was 2.3%.

Turning to `N#Cc1c(-c2ccco2)cc(-c2cccnc2)nc1N`, the inhibition was 25.1%.

On to `Nc1cccc2cnccc12`, for which the inhibition is 3.2%.

Regarding `S=C(Nc1ccc2nc(-c3ccccn3)c(-c3ccccn3)nc2c1)N1CCOCC1`, the inhibition is 10.8%.

Regarding `Cc1n[nH]c(=S)n(NC(=O)/C=C/C(=O)Nn2c(=S)[nH]nc(C)c2=O)c1=O`, the inhibition is 51.5% (active).

Regarding `COC(=O)/C(=C\Nc1ccc(Cl)cc1Cl)NC(=O)c1ccc(OC)cc1`, the inhibition was 0.3%.

Turning to `Cc1ccc(/C=C2\SC(=S)N(c3cccnc3)C2=O)o1`, the inhibition was 4.85%.

In the case of `Nc1ccccc1NC1=CC(=O)CC(c2ccco2)C1` (stereo not given), the inhibition is 16.8%.

Consider `CCOC(=O)c1c(C)oc2c1c(C=NCCC(=O)O)c(O)c1ccccc12`, for which the inhibition is -7.35%.

Consider `CCOC(=O)c1c(NC(=O)C2C3C=CC(CC3)C2C(=O)O)sc(C)c1CC` (stereo not given), for which the inhibition was 0.4%.

Consider `O=C(Nc1cccnc1)c1cc2cc(Br)ccc2oc1=O`, for which the inhibition was -1.65%.

Take `Cc1cc(NC(=O)CSc2nc3cc(C(=O)NCCCOC(C)C)ccc3c(=O)n2Cc2ccco2)no1`: the inhibition is 6.6%.

For `Brc1ccc(OCCN2CCOCC2)cc1`, the inhibition is -8.15%.

Regarding `CCc1ccc(OCC(=O)N/N=C2\CC(=O)c3ccccc32)cc1`, the inhibition was -2.45%.

`O=[N+]([O-])c1ccc(-c2ccc(C=Nc3cccc4ccccc34)o2)cc1`: the inhibition was 11.9%.

In the case of `CCc1ccc(/C=C2/SC(=S)N(CCC(=O)Nc3ccc(C(=O)O)cc3)C2=O)cc1`, the inhibition was 8.2%.

As to `O=C(NC(=S)Nc1cccc2c(O)cccc12)c1ccccc1[N+](=O)[O-]`, the inhibition was -1.65%.

As to `COc1ccc2oc(=O)c(C(=O)NCC3CCCO3)cc2c1` (stereo not given), the inhibition was 40.9% (active).

With `Cc1[nH][nH]c(=O)c1C(c1c(C)[nH][nH]c1=O)c1cn(C)c2ccccc12`, the inhibition was -22.4%.

For the compound `Cc1cccc(S(=O)(=O)C(C#N)c2nc3ccccc3nc2N2CC(C)OC(C)C2)c1` (stereo not given), the inhibition is 9.45%.

Turning to `COc1ccccc1/C=C/C=N/NC(=O)c1cc(-c2ccco2)[nH]n1`, the inhibition was 1.9%.

Consider `Nc1ncnc2c1ncn2C1OC(COP(=O)(O)O)C(O)C1O` (stereo not given), for which the inhibition was -7%.

Take `Nc1ccc2nc(-c3ccc(-c4nc5ccc(N)cc5[nH]4)cc3)[nH]c2c1`: the inhibition was 25.4%.

Consider `CN(C)c1cc(Nc2cccc(O)c2)c([N+](=O)[O-])c2nonc12`, for which the inhibition was -1.05%.

For the compound `CC(=O)Nc1cccc(NC(=S)Nc2cccc3ccccc23)c1`, the inhibition was -2.65%.

In the case of `CCCCn1c(=O)[nH]c2nc3cc(N)ccc3nc2c1=O`, the inhibition is 43.9% (active).

Turning to `N#Cc1cc2ccc(N3CCOCC3)cc2cc1C#N`, the inhibition is 9.35%.

Regarding `Cc1cccn2cc(-c3ccc(S(=O)(=O)N4CCOCC4)cc3)nc12`, the inhibition is 40.8% (active).

For the compound `Cc1cc(OC(C(=O)O)c2ccccc2)c2c(C)c(Cc3ccccc3)c(=O)oc2c1` (stereo not given), the inhibition is 21.4%.

In the case of `Cn1nccc1NC(=O)Nc1cccc(Cl)c1`, the inhibition is 42.6% (active).

`C/C(=N\NC(=O)c1cc(O)cc(O)c1)c1ccc(NC(=O)Cc2ccccc2)cc1`: the inhibition was 25.6%.

`COc1ccc(/C=N/Nc2cc(N3CCCC3)nc(N3CCCC3)n2)cc1`: the inhibition is 27.9%.

`Cc1nc2ccccc2c(=O)n1/N=C/c1ccc(O)c(O)c1O`: the inhibition is 7.15%.

`c1cc(Nc2ncnc3sc4c(c23)CCC4)ccn1`: the inhibition is 42.9% (active).

Regarding `O=C(NCc1ccccc1)Nc1cccn(Cc2ccccc2F)c1=O`, the inhibition was -6.7%.

Regarding `COC(=O)c1c(C)oc(C)c1S(=O)(=O)NC(C)(C)C`, the inhibition was 3.5%.

As for `C[n+]1cccc2ccc3c(c21)OC(N)=C(C#N)C3c1ccccc1` (stereo not given), the inhibition was -12.1%.

`N#CC(c1nc2ccccc2nc1N1CCCC1)S(=O)(=O)c1ccccc1` (stereo not given): the inhibition is 1.75%.

As for `Oc1ccc(C=Nc2cccc3ccccc23)c(O)c1`, the inhibition was 0.55%.

On to `CC(C)CNC1=CC(=O)CC(c2ccco2)C1` (stereo not given), for which the inhibition is -0.9%.

Turning to `COCCN=c1scc(-c2ccco2)n1/N=C/c1ccc(O)c(O)c1O`, the inhibition is -18.7%.

In the case of `Cc1[nH][nH]c(=O)c1C(c1ccc(-c2ccccc2C(=O)O)o1)c1c(C)[nH][nH]c1=O`, the inhibition is 9.65%.

With `N#Cc1c(N)n(CCNC(=O)c2ccccc2)c2nc3ccccc3nc12`, the inhibition is 19.1%.

For `O=C(NCCc1csc(-c2ccccc2)n1)c1c(F)cccc1Cl`, the inhibition is -9.35%.

With `CC(C)(C)C1CCC2(CC1)Nc1cccc3cccc(c13)N2`, the inhibition is -2.5%.

Consider `CC(C)N(C(=O)Nc1ccc2nccnc2c1)C(C)C`, for which the inhibition is 31.1% (active).

On to `COc1ccc2oc(=O)c(/C(C)=N/NC(=O)c3ccncc3)cc2c1`, for which the inhibition was 18.8%.

On to `COCCNC(=O)c1c(N)n(CCC2=CCCCC2)c2nc3ccccc3nc12`, for which the inhibition was 25.1%.

As for `N#CC(c1nc2ccccc2nc1N1CCCC1)S(=O)(=O)c1cccs1` (stereo not given), the inhibition is -0.1%.

On to `CCCCCn1c(NC(=O)c2ccco2)c(S(=O)(=O)c2ccc(C)cc2)c2nc3ccccc3nc21`, for which the inhibition is 6.85%.

On to `O=C1/C(=C/c2coc3ccc(O)cc3c2=O)SC(=S)N1c1ccccc1`, for which the inhibition is 4.9%.

As to `N#Cc1c(N2CCCCC2)nc(N)c2c(N)nc(SCC(=O)O)cc12`, the inhibition is 14.9%.

Consider `CC(=O)c1sc2nc(CSc3nnnn3-c3ccccc3)[nH]c(=O)c2c1C`, for which the inhibition was 0.9%.

As for `Cc1cc(/C=C2\C(=N)N3N=C(c4ccco4)SC3=NC2=O)c(C)n1Cc1ccccc1`, the inhibition is 7.7%.

For the compound `CC(=O)Nc1ccc2nc3ccccc3nc2c1`, the inhibition was 36.7% (active).

As for `N#Cc1c(-c2cccc(Br)c2)cc(-c2ccco2)[nH]c1=O`, the inhibition is 31.6% (active).

On to `NC(=O)CC(NC(=O)Cc1ccc(Br)cc1)c1ccc(NCCc2ccccc2F)c([N+](=O)[O-])c1` (stereo not given), for which the inhibition was 5.95%.

For `CC1=Nc2nc(N3CCCCC3)c(C#N)c3c4c(nc(c23)N1)N(c1ccc(C(C)C)cc1)C(=O)C4`, the inhibition was 15.2%.

Turning to `Cc1ccccc1Nc1cc2ccccc2c(=O)[nH]1`, the inhibition was 25.8%.

As to `Cc1ccc(NC2=CC(=O)C(=O)c3ccccc32)cc1`, the inhibition was -12.4%.

Take `N#Cc1c(N)n(-c2cccc(C(=O)O)c2)c2nc3ccccc3nc12`: the inhibition is 33.5% (active).

In the case of `CCOc1cccc(CNc2ccc(O)cc2)c1OCc1ccc(Cl)cc1Cl`, the inhibition is 17.7%.

`Cn1c(-c2ccc(C=O)s2)nc2ccccc21`: the inhibition was 49.1% (active).

`O=[N+]([O-])c1cccc(S(=O)(=O)Nc2nc3ccccc3nc2Nc2cccc(S(=O)(=O)N3CCCCC3)c2)c1`: the inhibition is -17.1%.

For the compound `O=[N+]([O-])c1ccccc1/C=C/C=N/n1c(-c2cc(-c3ccccc3)n[nH]2)n[nH]c1=S`, the inhibition is -4%.

Regarding `Cc1[nH]n(-c2ccccc2)c(=O)c1C(c1cccc([N+](=O)[O-])c1)c1c(C)[nH]n(-c2ccccc2)c1=O`, the inhibition was -11.2%.

Take `O=C1N(c2ccc(Cl)c(Cl)c2)CN(Cc2ccccc2)CN1n1cnnc1`: the inhibition was 13.3%.

With `O=C(Nc1ccc(N2C(=O)C3C4C=CC(C4)C3C2=O)cc1)Nc1cccnc1` (stereo not given), the inhibition is 16.1%.

As a reminder, the inhibition is the relative decrease from the control value, in per cent.

(Values after PubChem BioAssay AID2069 (Sanford-Burnham Center for Chemical Genomics, 2009).)
